High-throughput results from PubChem BioAssay.
DT40 TDP1 CPT: DT40-hTDP1 cell growth loss with CPT; chicken DT40 Tdp1-/-;hTDP1 cells + 20 nM CPT, ATP luminescence, 48 h; Potency, µM (series often up to 46.2 µM), without a hit: at the highest dose activity change, negative = growth inhibition, hits mostly inhibitors; hit rate 12% among 420,000; also: nearly all actives have a fitted effect of over 55% in size
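Cell growth measured by CellTiter-Glo luminescence after a minimum 48 h, 37 C compound exposure with 20 nM CPT in Tdp1-knockout DT40 cells stably expressing hTDP1, seeded 400/well; qHTS titration format.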
DT40 TDP1 no CPT: qHTS for Inhibitors of human tyrosyl-DNA phosphodiesterase 1 (TDP1): qHTS in cells in absence of CPT | AID 686978, 2013 | Potency, µM (series often up to 46.2 µM), without a hit: at the top dose activity change, negative = growth inhibition, actives largely listed as inhibitors | DT40 Tdp1-/- hTDP1 cells, no CPT, ATP luminescence, 48 h | hit rate 15% among 420,000; also: nearly all actives have a fitted effect of over 55% in size
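No-CPT arm: Tdp1-/-;hTDP1 DT40 cells (400/well) plus compounds, incubated ≥48 hr at 37 °C. Readout CellTiter-Glo luminescence.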
RORg inh: inhibitors of mouse ROR gamma transcriptional activity | Drosophila S2 Gal4-RORgamma UAS-luciferase reporter, 20 h | Potency, µM (top dose mostly 53.6 µM), inactives show at the highest dose activity change, negative = inhibition, usual class: inhibitors | hit rate 5.4% among 310,000; also: nearly all actives have a fitted effect of over 60% in size
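Read-out: Photinus luciferase luminescence; inhibitors lower reporter signal. Insect Schneider cells with Gal4-ROR gamma fusion under metallothionein promoter, UAS reporter; 700 uM final copper sulfate induction, 20 hr, ambient temperature.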
ELG1 repair inh: blocks ELG1-dependent DNA repair in HEK293T cells | HEK293T ELG1-luciferase reporter, luminescence, 16 h; DNA damage induced by 5-fluorouridine | Potency, µM (top dose mostly 46.1 µM), for inactives: at the highest dose activity change, negative = inhibition, usual class: inhibitors | hit rate 2.3% among 330,000 | AID 504467; also: nearly all actives have a fitted effect of over 55% in size
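Luminescence from the luciferase reporter, measured 30 min after ONE-Glo reagent at room temperature, was the read-out. Beforehand, 2,000 cells per well were exposed for 16 hr at 37 °C to 5-fluorouridine together with compound or vehicle.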
VP16 counter: counter-screen for ROR gamma inhibitors: Gal4-VP16 reporter | Drosophila S2 Gal4-VP16 UAS-luciferase, luminescence, 20 h | Potency, µM (titrated, usually from 53.6 µM), for the others: top-dose activity, negative = inhibition, usual class: inhibitors | hit rate 3.5% among 310,000 | AID 2546;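 also: Gal4-VP16 expression switched on by copper sulfate through the metallothionein promoter; nearly all actives have a fitted effect of over 50% in size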
ALOX12 inh: blocks human arachidonate 12S-lipoxygenase | P18054 | purified 12hLO, xylenol orange hydroperoxide absorbance | Potency, µM (doses to about 108 µM), inactives show at the top dose activity change, negative = inhibition, most hits filed as inhibitors | hit rate 1.1% among 580,000 | AID 1671190
Target sequence (P18054 whole entry, looked up): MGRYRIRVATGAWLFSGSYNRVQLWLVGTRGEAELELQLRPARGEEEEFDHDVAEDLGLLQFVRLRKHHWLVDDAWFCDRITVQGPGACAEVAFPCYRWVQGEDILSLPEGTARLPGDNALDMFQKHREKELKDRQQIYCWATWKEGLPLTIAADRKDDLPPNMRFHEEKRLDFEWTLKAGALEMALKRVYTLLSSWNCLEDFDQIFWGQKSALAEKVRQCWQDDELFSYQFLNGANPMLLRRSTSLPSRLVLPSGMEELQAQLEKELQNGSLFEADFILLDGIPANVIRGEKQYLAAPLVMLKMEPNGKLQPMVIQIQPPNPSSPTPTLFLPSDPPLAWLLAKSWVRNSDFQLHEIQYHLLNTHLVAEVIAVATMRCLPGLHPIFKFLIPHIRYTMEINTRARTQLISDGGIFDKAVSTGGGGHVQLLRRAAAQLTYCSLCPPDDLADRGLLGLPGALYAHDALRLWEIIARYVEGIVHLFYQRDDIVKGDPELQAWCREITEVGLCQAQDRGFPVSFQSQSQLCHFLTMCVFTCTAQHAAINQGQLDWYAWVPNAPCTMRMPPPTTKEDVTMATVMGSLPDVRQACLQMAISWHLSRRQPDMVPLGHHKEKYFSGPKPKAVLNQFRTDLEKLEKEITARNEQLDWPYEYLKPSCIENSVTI
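Purified human 12hLO at 150 nM in 25 mM Hepes, 0.01% Triton X-100, pH 7.0, preincubated 15 min at room temperature with compound. Reaction started with 40 uM arachidonic acid, 30 min at room temperature. Hydroperoxide measured by Fe-xylenol orange, 573/405 nm absorbance ratio.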
Numbers without * were called inactive; [ ] = remark or other dose. A selection: hits, their analogues and other compounds. The true share with any hit is near 15%. Calls follow the shape of the dose curve; as a rule, active = well fitted curve in the direction sought with a large enough effect; inconclusive = small, poorly fitted or top-dose-only effect, or another doubt; inactive = no such curve, though single readings can be large; an effect the other way counts as inactive or inconclusive. % is scaled to controls: 0 for no effect and ±100 for the full control effect; potency is read from the fitted curve at half-maximal effect.

Screening CC1Cc2ccccc2N1C(=O)c1cc2c(=O)n3ccccc3nc2n1C (configuration not stated) returned DT40 TDP1 CPT 11.6µM*, DT40 TDP1 no CPT inconclusive, RORg inh 19.0%, ELG1 repair inh inconclusive, VP16 counter -6.6% and ALOX12 inh -9.1%.
`CCCN1C(=O)c2cc(C(=O)NCc3ccccc3OC)nn2CC1(C)C(=O)NC1CCCC1` (configuration not stated) gave ALOX12 inh 2.1%.
For C=C(C)C(=O)OCC(O)COc1ccc(C(C)(C)c2ccc(OCC(O)COC(=O)C(=C)C)cc2)cc1 (configuration not stated) the results were DT40 TDP1 CPT 16.4µM*, DT40 TDP1 no CPT 20.6µM*, ELG1 repair inh -27.0% and ALOX12 inh 4.6%.
O=C(Nc1ccc(CCO)cc1)c1cc2ccccc2oc1=O was read as ALOX12 inh -11.1%.
Screening Cn1c(=O)c2c(ncn2CC(O)COCc2ccccc2F)n(C)c1=O (configuration not stated) returned ALOX12 inh 22.8%.
CCOC(=O)C1=CCN(S(=O)(=O)c2ccc(F)cc2)C1c1cccc(Cl)c1 (configuration not stated) was read as DT40 TDP1 CPT -20.4%, DT40 TDP1 no CPT inconclusive and ALOX12 inh -17.6%.
`CC(=O)N1CCc2cc(S(=O)(=O)NCCC(=O)Nc3cccc(C)c3)ccc21` gave DT40 TDP1 CPT -15.4%, DT40 TDP1 no CPT -19.3%, RORg inh 21.9%, ELG1 repair inh 15.6%, VP16 counter 2.6% and ALOX12 inh -1.0%.
For Cc1ccccc1-c1[nH]nc2ncc(-c3ccsc3)nc12 the results were ALOX12 inh 16.5%[176 µM].
`C/C(=N/NC(=O)c1ccc(C)cc1C)c1cccc2ccccc12` gave ALOX12 inh -2.7%.
Screening CCCCCCCCN1C(=O)[C@H](CC(=O)NCC23CC4CC(CC(C4)C2)C3)C[C@@]2(C(=O)OC)CC(C)(C)CC=C12 returned DT40 TDP1 CPT 4.0%, DT40 TDP1 no CPT inconclusive and ALOX12 inh -0.9%.
Screening O=C(N/N=C/c1ccc2c(c1)OCO2)c1ccc(COc2cccc3cccnc23)cc1 returned DT40 TDP1 CPT inconclusive, DT40 TDP1 no CPT 25.9µM*, RORg inh -29.3%, ELG1 repair inh 18.3µM*, VP16 counter -17.1% and ALOX12 inh -0.5%.
Cc1ccc(C(=O)Cn2c(NCCO)nc3ccccc32)cc1 was read as DT40 TDP1 CPT 3.0%, DT40 TDP1 no CPT inconclusive, RORg inh -5.2%, ELG1 repair inh 6.7%, VP16 counter -7.4% and ALOX12 inh -4.1%.
For CC1CN(CCOc2ccc(Cl)c(Cl)c2)CC(C)O1 (configuration not stated) the results were DT40 TDP1 CPT inconclusive, DT40 TDP1 no CPT inconclusive, RORg inh 24.0%[1.91 µM], ELG1 repair inh -5.3%, VP16 counter -1.4% and ALOX12 inh 0.447µM*.
Screening COc1ccc(-n2nc3n(c2=O)CCN(Cc2cccc4ccccc24)C3)cc1 returned ALOX12 inh 0.7%[6.33 µM].
For COc1ccc(C2(CNC(=O)/C=C/c3ccco3)CCCC2)cc1OC the results were DT40 TDP1 CPT inconclusive, DT40 TDP1 no CPT inconclusive, RORg inh inconclusive, ELG1 repair inh inconclusive, VP16 counter 3.0% and ALOX12 inh inconclusive.
COc1ccc2c(C)c(CC(=O)N3CCN(C(=O)C4COc5ccccc5O4)CC3)c(=O)oc2c1 (configuration not stated) was read as DT40 TDP1 CPT -25.0%, DT40 TDP1 no CPT inconclusive, RORg inh -19.0%, ELG1 repair inh 23.1µM*, VP16 counter 5.4% and ALOX12 inh 7.6%.
Screening CC(C)(C)NC[C@@H](O)COc1cccc2c1CCCC2=O returned DT40 TDP1 CPT -4.8%, DT40 TDP1 no CPT 0.4%, ELG1 repair inh 20.1% and ALOX12 inh -19.8%.
Screening COc1ccc(CN([C@H](C)CO)S(=O)(=O)N(Cc2ccccc2)[C@H](CO)C(C)C)cc1 returned DT40 TDP1 CPT 35.5µM*, DT40 TDP1 no CPT 16.4µM*, ELG1 repair inh -12.5% and ALOX12 inh -13.3%.
Screening Cc1ccc(S(=O)(=O)N2CCN(CCNC(=O)c3ccc(C(F)(F)F)cc3)CC2)cc1 returned ALOX12 inh 15.8µM*.
Screening COc1ccc(CNC(=O)C(=O)NCC(c2cccnc2)N2CCN(c3ccccc3)CC2)cc1 (configuration not stated) returned DT40 TDP1 CPT 16.4µM*, DT40 TDP1 no CPT 13µM* and ALOX12 inh 5.7%.
Screening CC(CC(=O)N1CCN(C(=O)c2ccccc2)CC1)c1ccccc1 (configuration not stated) returned DT40 TDP1 CPT 6.5%, DT40 TDP1 no CPT -2.3%, RORg inh 9.4%, ELG1 repair inh -10.9%, VP16 counter -0.1% and ALOX12 inh 0.0%.
CC1=C(C(=O)N2CCOCC2)CC(CC(=O)NC(c2ccccc2)c2ccccc2)C(=O)N1Cc1ccc(C(C)(C)C)cc1 (configuration not stated) was read as DT40 TDP1 CPT inconclusive, DT40 TDP1 no CPT 16.4µM* and ALOX12 inh inconclusive.
For O=S1(=O)c2c(F)cccc2OC(COc2ccccc2)CN1CCc1ccc(F)cc1 (configuration not stated) the results were DT40 TDP1 CPT inconclusive, DT40 TDP1 no CPT 16.4µM* and ALOX12 inh -3.6%.
Screening O=C(Cn1c(=O)n(Cc2ccc3c(c2)OCO3)c(=O)c2oc3ccccc3c21)Nc1ccccc1F returned DT40 TDP1 CPT -21.3%, DT40 TDP1 no CPT -16.5% and ALOX12 inh inconclusive.
`O=C(C1CC(=O)N(c2ccc3c(c2)OCCO3)C1)N1CCN(c2ccccc2)CC1` (configuration not stated) gave DT40 TDP1 CPT -27.0%, DT40 TDP1 no CPT -27.6%, RORg inh 2.4%, ELG1 repair inh -12.1%, VP16 counter 5.0% and ALOX12 inh 1.2%.
`Cc1ccc2[nH]c(C)cc(=S)c2c1` gave DT40 TDP1 CPT 13µM*, DT40 TDP1 no CPT 16.4µM*, RORg inh -14.0%, ELG1 repair inh -8.9%, VP16 counter 8.8% and ALOX12 inh -21.3%.
Screening CC(C)=N/N=C1\NC(=O)C(C)S1 (configuration not stated) returned DT40 TDP1 CPT 5.0%, DT40 TDP1 no CPT -4.2%, RORg inh 11.2µM*, ELG1 repair inh 18.1%, VP16 counter inconclusive and ALOX12 inh 456.0%.
COc1ccc(C(=O)Nc2ccc3c(c2)CCCN3S(=O)(=O)c2ccc(C)cc2)c(OC)c1 was read as DT40 TDP1 CPT 5.8µM*, DT40 TDP1 no CPT 5.17µM* and ALOX12 inh 3.4%.
